These results are taken from ChEMBL document CHEMBL1157539, “Thousands of chemical starting points for antimalarial lead identification” (Nature, 2010).

Type in all cases: functional
Assay [1] has as its system Plasmodium falciparum. In words: GSK_TCMDC: Inhibition of Plasmodium falciparum 3D7 in whole red blood cells, using parasite LDH activity as an index of growth. Test compounds present at 2uM.
The test system of assay [2] is Plasmodium falciparum. Nature of the assay: GSK_TCMDC: Inhibition of Plasmodium falciparum Dd2 in whole red blood cells, using parasite LDH activity as an index of growth. Test compounds present at 2uM.
In another assay the test system is HepG2. In words: GSK_TCMDC: Percent inhibition of human HepG2 cell line. Test compounds present at 10uM.

Molecules are shown by their SMILES.

As for `COc1ccc2nccc([C@@H](O)CN3CCC(NCC(=O)Nc4cc(F)cc(F)c4)CC3)c2n1.O=C(O)C(=O)O`, the Inhibition in the assay on Plasmodium falciparum [1] is 89%; in the assay on Plasmodium falciparum [2], 28%; in the assay on HepG2 it was 18%.
In the same order, the values of `CCOCc1cnc(C)nc1CNC(=O)c1c(C)[nH]c2ccc(C)cc12` are 84%, 65% and 8%.
For the compound `Cc1ccc(NC(=O)c2ccc3ncccc3c2)cc1OC1CCN(CCC(C)C)CC1.O=C(O)C(F)(F)F`, the Inhibition was found to be 94% in the assay on Plasmodium falciparum [1], 48% with Plasmodium falciparum [2] and 2% in the assay with HepG2.
In the same order, the values of `O=C(O)C(F)(F)F.c1ccc(C2CCN(Cc3ccc(-c4c[nH]c5nc(NC6CCCC6)ncc45)cc3)CC2)cc1` are 82%, 9% and 39%.
The corresponding values for `COc1cc2c(cc1OC)CN(CCc1ccc(NC(=O)c3cc4cc(OC(F)(F)F)ccc4[nH]3)cc1)CC2` are 99%, 20% and 36%.
With `COc1cc(CNc2ccc(N3CCCC3)cc2)cc(Cl)c1OC`, the Inhibition with Plasmodium falciparum [1] amounted to 100%; in the assay with Plasmodium falciparum [2] it was 94%; with HepG2 it was 41%.
Take `CSc1nccc(-c2ccc3ccnc(N)c3c2)n1`: the Inhibition in the assay with Plasmodium falciparum [1] worked out at 100%; in the assay on Plasmodium falciparum [2], 98%; with HepG2 it was 30%.
Regarding `CN1CCCN(Cc2cccc(-c3cccc(NC(=O)c4ccc(C#N)cc4)c3)c2)CC1.O=C(O)C(F)(F)F`, the Inhibition stood at 89% in the assay on Plasmodium falciparum [1], 4% in the assay with Plasmodium falciparum [2] and 7% in the assay on HepG2.
The corresponding values for `Cc1cc(N[C@@H](Cc2ccccc2)C(=O)NCCOc2ccccc2)nc(NCCc2ccc(F)cc2)n1.O=C(O)C(F)(F)F` are 99%, 86% and 5%.
Take `O=C(NCCCCCN1CCC(c2c[nH]c3ccccc23)CC1)Nc1cccc(I)c1`: the figures for the Inhibition in the assay on Plasmodium falciparum [1], with Plasmodium falciparum [2] and in the assay on HepG2 were 99%, 11% and 70%, respectively.
For the compound `CN(CCS(C)(=O)=O)Cc1ccc(-c2ccc3ncnc(Nc4ccc(OCc5cccc(F)c5)c(Cl)c4)c3c2)o1.Cc1ccc(S(=O)(=O)O)cc1`, the Inhibition with Plasmodium falciparum [1] is 100%; in the assay with Plasmodium falciparum [2], 65%; in the assay on HepG2, 25%.
The corresponding values for `c1cc2[nH]c(CCc3nc4cc(C5=NC6CCCCC6N5)ccc4[nH]3)nc2cc1C1=NC2CCCCC2N1` (configuration not stated) are 93%, 96% and 3%.
The corresponding values for `CN(C)C(=O)c1cc(CNCc2ccccc2)ccc1-c1cccc(CNCc2ccc(-c3ccccc3)cc2)c1.O=C(O)C(F)(F)F` are 90%, 12% and 27%.
Regarding `O=C(NCCN1CCCC1)c1cccc(-c2ccc(-c3nc4ccccc4[nH]3)cc2)c1`, the Inhibition amounted to 100% in the assay on Plasmodium falciparum [1], 36% in the assay on Plasmodium falciparum [2] and 20% in the assay on HepG2.
Regarding `COc1cc(NCCCNCc2cn(S(=O)(=O)c3ccccc3)c3ccccc23)nc2ccccc12`, the Inhibition is given as 100% with Plasmodium falciparum [1], 77% in the assay with Plasmodium falciparum [2] and 36% in the assay on HepG2.
The corresponding values for `CC(C)c1ccc2c(c1)c(SC(C)(C)C)c(CC(C)(C)C#N)n2Cc1ccc(Cl)cc1` are 96%, 95% and 0%.
For `Cn1ccc2c3c(N)nc(N)nc3ccc21`, the Inhibition in the assay with Plasmodium falciparum [1] is given as 91%; with Plasmodium falciparum [2] it was 17%; with HepG2, 59%.
For `CCOC(=O)c1ccc(NC(=O)N[C@@H](Cc2ccccc2)C(=O)NC2CCN(Cc3ccc(O)c(OC)c3)C2)cc1` (some centres not stated), the Inhibition is 88% in the assay on Plasmodium falciparum [1], 0% with Plasmodium falciparum [2] and 0% in the assay with HepG2.
On to `O=C(/C=C/c1ccc(Cl)c(Cl)c1)NCCCCCN1CCCN(C(=O)Nc2ccc(Cl)c(Cl)c2)CC1`, for which the Inhibition in the assay with Plasmodium falciparum [1] is 100%; in the assay on Plasmodium falciparum [2] it was 2%; with HepG2, 55%.
In the case of `CCN(C1CCCCC1)S(=O)(=O)c1ccc(OC)c(N2CCN(C(=O)C(Cl)(Cl)Cl)CC2)c1`, the results for the Inhibition in the assay with Plasmodium falciparum [1], with Plasmodium falciparum [2] and in the assay on HepG2 were 100%, 85% and 0%, respectively.
In the case of `Cc1cccc2nc(-c3ccc(-c4cccc(CN5CCN(c6ccncc6)CC5)c4)s3)[nH]c12.O=C(O)C(F)(F)F`, the Inhibition worked out at 100% in the assay with Plasmodium falciparum [1], 99% in the assay with Plasmodium falciparum [2] and 48% in the assay on HepG2.
On to `O=C(/C=C/c1cccc(Cl)c1)N1CCC(C(O)CN2CCC3(CC2)CN(C(=O)/C=C/c2cccc(Cl)c2)c2ccccc23)CC1` (configuration not stated), for which the figures for the Inhibition in the assay with Plasmodium falciparum [1], in the assay on Plasmodium falciparum [2] and in the assay on HepG2 were 91%, 38% and 34%, respectively.
As to `Cc1cc(N[C@@H](Cc2ccccc2)C(=O)NCCc2ccccc2)nc(NCCc2ccc(F)cc2)n1.O=C(O)C(F)(F)F`, the Inhibition with Plasmodium falciparum [1] came to 99%; with Plasmodium falciparum [2], 89%; in the assay on HepG2, 9%.
For the compound `CN(C)c1ccc(-c2nc3cc(N)ccc3[nH]2)cc1`, the Inhibition in the assay with Plasmodium falciparum [1] was determined as 100%; in the assay with Plasmodium falciparum [2] it was 97%; with HepG2 it was 1%.
The corresponding values for `Cl.N=C(N)Nc1ccc(OCCCCCOc2ccc(NC(=N)N)cc2)cc1` are 99%, 100% and 12%.
Consider `NC(=O)c1cccc(C(=O)Nc2ccc(-c3cccc(-c4nc5cc(F)ccc5[nH]4)c3)cc2)c1`, for which the Inhibition in the assay on Plasmodium falciparum [1] is 94%; with Plasmodium falciparum [2], 5%; with HepG2, 45%.
For the compound `Cc1ccc(Cn2c(N3CCC(C(=O)NCc4ccccn4)CC3)nc3ccccc32)cc1`, the values for the Inhibition in the assay with Plasmodium falciparum [1], in the assay with Plasmodium falciparum [2] and in the assay on HepG2 were 100%, 99% and 0%, respectively.
Turning to `O=C(NCCCCN1CCC(c2ccc3c(c2OCc2ccccn2)CCCC3)CC1)c1ccc(NC(=O)c2ccc(Cl)cc2)cc1`, the Inhibition in the assay with Plasmodium falciparum [1] came out at 100%; in the assay with Plasmodium falciparum [2], 70%; with HepG2, 31%.
The corresponding values for `CCCN(CCC)C(=S)N/N=C1/C(=O)Nc2ccccc21` are 97%, 86% and 28%.

The Inhibition is the drop in the measured response relative to a control, in per cent. Low readings indicate a weak effect, high ones a strong effect.
